Bioassay records (PubChem)
IL1B secr inh – inhibitors of inflammasome signaling (IL-1 beta secretion). THP-1 LPS/ATP IL-1B secretion, AlphaLISA, 16 h; stronger effect = lower value. activity change, % at 57.5 µM. 360,000 compounds, 4.7% hits. AID 743279; in the data active = activity change below about -50%; inconclusive = mostly about -30% to -49%; note: % is set by controls: 0 for no effect and ±100 for the full control effect
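THP-1 cells pretreated 1 hr with compounds (up to 57.5 uM final), then stimulated with LPS (250 ng/mL final) plus ATP (1.25 mM final); secreted IL-1B measured by AlphaLISA after 16 hr, decreased signal indicating inhibition.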
DT40 TDP1 no CPT – qHTS for Inhibitors of human tyrosyl-DNA phosphodiesterase 1 (TDP1): qHTS in cells in absence of CPT. DT40 Tdp1-/- hTDP1 cells, no CPT, ATP luminescence, 48 h. Potency, µM (series often up to 46.2 µM), without a hit: at the top dose activity change, negative = growth inhibition, usual class: inhibitors. 420,000 compounds, 15% hits; note: potency is the fitted concentration of half-maximal effect; % is set by controls: 0 for no effect and ±100 for the full control effect; nearly all actives have a fitted effect of over 55% in size
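Compound effects on proliferation are scored in DT40 Tdp1-/-;hTDP1 cells in the absence of CPT. ATP levels (CellTiter-Glo luminescence) are recorded after a ≥48 hr, 37 °C incubation.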
ASM inhibitor – human S-ASM enzyme inhibition. P17405. placental ASM, HMU-PC fluorogenic substrate, 60 min. Potency, µM (titrated, usually from 57.5 µM), inactives show at the highest dose activity change, negative = inhibition, hits mostly inhibitors. 340,000 compounds, 0.006% hits. AID 504937; note: potency is the fitted concentration of half-maximal effect
Target sequence (P17405 47-631 limits assumed): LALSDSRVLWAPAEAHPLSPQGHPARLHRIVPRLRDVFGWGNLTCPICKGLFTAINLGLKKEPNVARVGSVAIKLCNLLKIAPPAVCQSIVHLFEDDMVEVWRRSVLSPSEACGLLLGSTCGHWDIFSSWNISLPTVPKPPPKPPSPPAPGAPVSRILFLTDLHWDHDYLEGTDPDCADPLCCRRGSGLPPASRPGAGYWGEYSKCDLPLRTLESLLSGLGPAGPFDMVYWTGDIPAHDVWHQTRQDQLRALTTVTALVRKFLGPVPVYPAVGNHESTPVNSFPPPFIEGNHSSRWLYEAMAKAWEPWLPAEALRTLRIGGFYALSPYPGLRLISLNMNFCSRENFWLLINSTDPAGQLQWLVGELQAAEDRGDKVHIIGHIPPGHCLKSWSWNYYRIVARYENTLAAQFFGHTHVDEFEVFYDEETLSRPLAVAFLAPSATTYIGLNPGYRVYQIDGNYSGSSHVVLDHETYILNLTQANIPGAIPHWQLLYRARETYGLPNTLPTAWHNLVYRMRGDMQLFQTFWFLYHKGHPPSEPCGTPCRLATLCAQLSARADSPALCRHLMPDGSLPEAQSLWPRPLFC
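qHTS format. ASM enzyme prepared from human placenta hydrolyses the fluorogenic substrate HMU-PC0 (9 uM final) over 60 min at 37 °C after a 10 min compound preincubation.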
TGFb SMAD3 inh – inhibitors of TGF-b signaling; 410,000 compounds, 1.2% hits; Potency, µM (titrated, usually from 46.1 µM), without a hit: at the highest dose activity, negative = inhibition, most hits filed as inhibitors; HepG2 CAGA-GFP TGF-b/SMAD3 reporter, GFP fluorescence, 18 h; TGF-beta stimulated, 500 pg/mL final; AID 588855; note: potency is the fitted concentration of half-maximal effect; % is set by controls: 0 for no effect and ±100 for the full control effect; nearly all actives have a fitted effect of over 65% in size
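Inhibition of TGF-beta-driven CAGA-GFP reporter expression in HEPG2 cells is measured by cellular GFP fluorescence after 18 h stimulation with 500 pg/mL recombinant TGF-beta in 1% FBS medium at 37 degrees C.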
HepG2 tox – counter-screen for TGF-b inhibitors: cytotoxicity in HepG2 cells | AID 588856 | HepG2 CAGA-GFP viability, ATP luminescence, 18 h | 410,000 compounds, 0.76% hits | Potency, µM (titrated, usually from 46.1 µM), for the others: at the highest dose activity change, negative = cytotoxicity, usual class: cytotoxic; note: potency is the fitted concentration of half-maximal effect
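CellTiter-Glo luminescence gave cytotoxicity after 18 hours at 37 degrees C. The cells were HepG2 CAGA-GFP in 1% FBS DMEM, stimulated with 500 pg/mL TGF-beta after compound addition. %Activity was normalised to no-cell wells (complete cell-killing) and DMSO (no toxicity), and curves were fitted and classified.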
DT40 TDP1 CPT – growth inhibition of DT40 Tdp1-/-;hTDP1 cells with camptothecin (screen for TDP1 inhibitors); chicken DT40 Tdp1-/-;hTDP1 cells + 20 nM CPT, ATP luminescence, 48 h; Potency, µM (doses to about 46.2 µM), without a hit: top-dose activity change, negative = growth inhibition, usual class: inhibitors; 420,000 compounds, 12% hits; note: potency is the fitted concentration of half-maximal effect; % is set by controls: 0 for no effect and ±100 for the full control effect; nearly all actives have a fitted effect of over 55% in size
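Chicken DT40 Tdp1-/- cells stably complemented with human TDP1 were seeded at 400 cells/well in medium containing 20 nM camptothecin, exposed to pin-transferred compounds, and grown at 37 °C for at least 48 hr. Viability was read as ATP luminescence.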
Numbers without * were called inactive; i = inactive; ? = inconclusive; nt = no result shown; ! = not active in a repeat; [ ] = remark or other dose. Hits are enriched below; roughly 19% of the tested compounds scored in any of these assays. Unless noted, calls come from the whole dose curve; as a rule, active = well fitted curve in the direction sought with a large enough effect; inconclusive = small, poorly fitted or top-dose-only effect, or another doubt; inactive = no such curve, though single readings can be large; an effect the other way counts as inactive or inconclusive.

SMILES | IL1B secr inh | DT40 TDP1 no CPT | ASM inhibitor | TGFb SMAD3 inh | HepG2 tox | DT40 TDP1 CPT
CC1OC(C)OC(C)O1 (stereo unspecified) | nt | -23.7% | nt | nt | nt | 14.9%
Cc1ccc(C(=O)c2cn(CC(=O)Nc3ccc(C(C)C)cc3)c3nc(C)ccc3c2=O)cc1 | nt | 6.51µM* | nt | 8.3% | 2.9% | 6.51µM*
Cc1ccc(-c2noc(=O)n2CC(=O)Nc2ccc(S(=O)(=O)NC3CC3)cc2)cc1 | 4.3 | ? | -6.9% | -17.7% | -5.0% | ?
NC(Cc1ccc(F)cc1)c1csc(Nc2cnccn2)n1 (stereo unspecified) | ? | ? | nt | 1.6% | -34.4% | ?
COC(=O)C1=C(c2ccc(OC(F)(F)F)cc2)C[C@@H]2CC[C@H]1N2C(=O)NC1Cc2ccccc2C1 | -23.5 | ? | -15.8% | ? | -4.1% | 23.1µM*
O=C(c1csnn1)N1CCC[C@@]2(CCN(Cc3ccncc3)C2)C1 | nt | -11.5% | nt | nt | nt | -4.4%
Cc1cc(OC(=O)N(C)C)nc(SCc2c(Cl)cccc2Cl)n1 | -6.2 | ? | 3.8% | -26.8% | 8.91µM* | -29.1%
Oc1cc(Cl)ccc1Oc1ccc(Cl)cc1Cl | -69.7* | 23.1µM* | -4.4% | 17.8µM* | -64.9% | 7.7µM*
CC(C)C[C@H](NC(=O)[C@H](Cc1ccccc1)NC(=O)CNC(=O)CNC(=O)[C@@H](N)Cc1ccc(O)cc1)C(=O)N[C@@H](CCCN=C(N)N)C(=O)N[C@@H](CCCCN)C(=O)N[C@@H](Cc1ccc(O)cc1)C(=O)N1CCC[C@H]1C(=O)N[C@@H](CCCCN)C(=O)O | nt | 1.8%[4.12 µM] | nt | nt | nt | 8.5%[4.12 µM]
Cc1cc(C)c(Cn2c(C(=O)O)c(C=O)c3ccccc32)c(C)c1 | 39.9 | 6.3% | 6.8% | 5.2% | -2.5% | 7.1%
Cc1cccc(NC(=O)Cn2cc(C(=O)c3ccccc3)c3ccccc32)c1 | nt | ? | nt | 10µM* | -17.7% | ?
Cc1cccc(C)c1NC(=O)CN(C)CC(=O)Nc1ccc(C#N)c(Cl)c1 | 0.0 | 13µM* | -2.8% | -2.8% | -2.5% | 18.4µM*
CCOP(=O)(OCC)c1nc(-c2cccc3ccccc23)oc1N1CCCCC1 | ? | ? | i | ? | -97.2% | 20.6µM*
CCOC(=O)[C@]12Cc3cc(C)ccc3[C@H]1N(C1CCCCC1)C(=O)c1cc(OC)ccc12 | -110.7* | 1.03µM* | nt | nt | nt | 1.16µM*
COC(=O)Cn1cc(C(=O)c2ccccc2F)c2ccccc21 | 16.6 | -12.6% | 2.2% | -13.0% | -1.0% | -3.3%
Cc1cc(C)c2c(ccc3cccc[n+]32)c1 | -60.7* | 20.6µM* | -2.1% | -27.3% | -13.5% | ?
COC(=O)Cn1cc(/C=C2\C(=O)NC(=O)N(c3ccc(OC)cc3)C2=O)c2ccccc21 | ? | 2.31µM* | -3.1% | 12.5% | -28.4% | ?
O=C(CN1CCCCC1)NCC(=O)Nc1ccc(Br)cc1C(=O)c1ccccc1 | 22.6 | 18.4µM* | 3.2% | -24.9% | -31.0% | 16.4µM*
CCOC(=O)C1C(=O)NC2(C)CC1c1cc(OC)ccc1O2 (stereo unspecified) | -2.3 | -11.3% | -0.9% | 1.0% | -2.4% | -4.7%
C[C@@H](NC(=O)C[C@@H]1C[C@@H]2c3cc(NS(=O)(=O)c4ccc(F)cc4)ccc3O[C@@H]2[C@@H](CO)O1)c1ccccc1 | 13.8 | ? | nt | -0.4% | -23.0% | ?
O=C(c1ccc2c(=O)n(Cc3ccc4c(c3)OCO4)c(=S)[nH]c2c1)N1CCC2(CC1)OCCO2 | 8.2 | ? | -2.2% | 0.0% | -20.0% | 23.1µM*
CC(C)N1CCOC(c2ccc(O)c(O)c2)C1 (stereo unspecified) | 49.9 | -11.2% | nt | 36.2% | 7.9% | ?
CC(=O)c1ccc2c(c1)N(CCCN(C)C)c1ccccc1S2 | 0.0 | 8.05µM* | -7.9% | 32.3% | -23.0% | ?
CC(C)NC[C@H](O)c1ccc(N)c(C#N)c1 | nt | -20.4% | nt | nt | nt | 1.0%
O=C(CCCc1ccccc1)NCCc1cnc[nH]1 | 21.3 | 12.8% | 2.5% | 1.3% | -11.7% | -0.2%
SMILES | IL1B secr inh | DT40 TDP1 no CPT | ASM inhibitor | TGFb SMAD3 inh | HepG2 tox | DT40 TDP1 CPT
CCCc1cc(=O)oc2cc(OCC(=O)N3CCC(C(=O)O)(c4ccccc4)CC3)ccc12 | 15.7 | 2.4% | -1.9% | 20.3% | 3.2% | -4.0%
CCc1ccc(-n2c(=O)c3sc4ccccc4c3n(CC(=O)NC3CCCC3)c2=O)cc1 | nt | ? | nt | 0.6% | -2.4% | ?
CCOC(=O)[C@]12Cc3cc(OC)ccc3[C@H]1N(C1CCCCC1)C(=O)c1cc(OC)ccc12 | -114.0* | 4.61µM* | nt | nt | nt | 2.59µM*
CC(=O)[C@]1(O)CCC2C3CCC4=CC(=O)CC[C@@]4(C)C3CC[C@]21C (stereo partly specified) | nt | -5.1% | nt | nt | nt | ?
Cc1nc2ccccc2c(=O)n1-c1ccc(-c2ccccc2)cc1 | 4.5 | ? | 5.5% | 0.8% | -10.2% | ?
CCOC(=O)/C=C(C)/C=C/C[C@@H](C)CCCC(C)C | nt | 5.2% | nt | nt | nt | -7.9%
COc1ccc(Cn2c(N)c(C(=O)NCc3ccco3)c3nc4ccccc4nc32)cc1 | ? | ? | i | ? | -57.7% | ?
O=C(NCC(c1cccs1)N1CCOCC1)c1cc([N+](=O)[O-])cc([N+](=O)[O-])c1 (stereo unspecified) | -62.4* | ? | 2.0% | -6.8% | -6.7% | -29.1%
CCC(C)NC(=O)CCC(=O)OC1O[C@H]2OC3(C)CC[C@H]4[C@H](C)CCC(C1C)C24OO3 (stereo partly specified) | ? | 0.184µM* | -0.9% | -9.1% | -19.9% | 0.206µM*
Clc1cccc(SC2CCNCC2)n1 | nt | ? | nt | nt | nt | -4.1%
CC1=NCCc2c1[nH]c1cc(O)ccc21 | 5.9 | 26.6µM*! | 426.8% | 141.1% | -0.1% | ?
Cc1nn(Cc2ccc(Cl)cc2Cl)c(Cl)c1C(=O)NC1CCCc2ccccc21 (stereo unspecified) | 25.0 | 11.6µM* | 0.9% | 0.0% | 5.4% | 16.4µM*
CCN(CC(=O)Nc1ccc(C#N)c(Cl)c1)CC(=O)NC(C)(C)C | -13.8 | 23.1µM* | 2.6% | ? | -24.9% | ?
